Results taken from PubChem BioAssay (NCI).
This is part of a sample that, as a whole, favours compounds with a hit. Of some 79,000 tested, about 15% had one in any assay. The source made the active and inactive calls. Rule as the data show it: active = growth inhibition above about 70%; inactive = the rest.

Test: NCI Yeast Anticancer Drug Screen. Data for the rad52 strain (AID 147);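 also: 0% = growth of vehicle-treated control cultures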
Conditions: S. cerevisiae rad52 mutant growth inhibition, stronger effect = higher value
Experimental: Growth inhibition of yeast strains with defined genetic alterations is measured as a screen for potential anti-cancer activity. Selected strains with alterations in DNA damage repair or cell cycle control were exposed to compounds and growth inhibition was measured relative to vehicle treated controls. The strain used in this assay is rad52

Measured: growth inhibition

CC(=O)SCCC[Si](C)(C)CCCSC(C)=O
inactive: at 1.2 µM -1% | at 3.7 µM 2% | at 11.0 µM 7% | at 33.0 µM 28% | at 100.0 µM 53%

CN(C)c1ccc(C(C#N)=C(C#N)C#N)cc1
inactive: at 1.2 µM -2% | at 3.7 µM -1% | at 11.0 µM 2% | at 33.0 µM 5% | at 100.0 µM 49%

c1ccc2c(c1)C(=NCCCN1CCCCCC1)c1cccn1-2
active: at 100.0 µM 97%
inactive: at 1.2 µM -3% | at 3.7 µM -5% | at 11.0 µM -5% | at 33.0 µM -6%

O=C(O)c1ccccc1NC(=S)c1ccccc1
inactive: at 1.2 µM -5% | at 3.7 µM -1% | at 11.0 µM -4% | at 33.0 µM 7% | at 100.0 µM 67%

Cc1ccc(S/N=C\c2ccccc2O)cc1
inactive: at 1.2 µM 1% | at 3.7 µM -6% | at 11.0 µM -3% | at 33.0 µM 0% | at 100.0 µM 8%

CCCCN(CCCC)CCSc1ccc(Cl)cc1
inactive: at 1.2 µM -6% | at 3.7 µM -13% | at 11.0 µM -10% | at 33.0 µM 16%
active: at 100.0 µM 95%

CCCCOC(=O)N[C@H]1CCc2cc(OC)c(OC)c(OC)c2-c2ccc(SC)c(=O)cc21
active: at 100.0 µM 77%
inactive: at 1.2 µM -2% | at 3.7 µM 1% | at 11.0 µM 6% | at 33.0 µM 36%

CCOC(=O)c1cnc2cc(C(F)(F)F)ccc2c1N=[N+]=[N-]
inactive: at 1.2 µM 12% | at 3.7 µM 13% | at 11.0 µM 23% | at 33.0 µM 48%
active: at 100.0 µM 85%
